Screening data (PubChem)
FBPA coupling cs: qHTS Assay for Inhibitors of Fructose-1,6-bisphosphate Aldolase from Giardia Lamblia: Coupling assay counterscreen. coupling enzyme system counterscreen, AmpLite Red fluorescence. activity change, negative = inhibition, % at 58.2 µM, hits read low. 290,000 compounds, 0.67% hits. AID 2472, 2010; in the data active means activity change below about -30%
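Final compound at 57.5 uM, incubated 10 min at RT with coupling enzyme reagent (glyceraldehyde-3-phosphate), then 20 min with substrate and AmpLite Red detection. Fluorescence read at 525/598 nm; tests interference with the coupling assay, not aldolase inhibition.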
Tau FP inhib: qHTS for Inhibitors of Tau Fibril Formation, Fluorescence Polarization; Microtubule-associated protein tau (Homo sapiens), P10636; K18 P301L tau heparin fibrillization, Alexa594 FP, 6 h; Potency, µM (titrated, usually from 57.7 µM), without a hit: at the top dose activity, negative = inhibition, actives largely listed as inhibitors; 280,000 compounds, 0.39% hits; AID 1468, 2008; further: potency means the concentration at half of the fitted maximal effect; nearly all actives have a fitted effect of over 55% in size
Target sequence (P10636 561-689 P618L limits assumed): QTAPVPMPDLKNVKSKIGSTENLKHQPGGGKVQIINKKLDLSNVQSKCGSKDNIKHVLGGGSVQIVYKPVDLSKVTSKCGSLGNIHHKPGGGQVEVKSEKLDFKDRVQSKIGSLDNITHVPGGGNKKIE
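Human K18 P301L fragment (15 uM unlabeled plus 0.24 uM Alexa 594-labeled) in 100 mM sodium acetate pH 7 with compound, aggregation induced by 20 uM heparin for 6 hr at 37 C. ThT (30 uM) added for 1 hr, then Alexa 594 FP read.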
Tau fluor cs: Counterscreen qHTS for Inhibitors of Tau Fibril Formation, Fluorescence Polarization; tau K18 P301L Alexa594 fluorescence, heparin fibrillization; Potency, µM (top dose mostly 57.7 µM), for the others: at the highest dose activity change, negative = decrease; AID 1463, 2008; 280,000 compounds, 0.93% hits; further: potency means the concentration at half of the fitted maximal effect; nearly all actives have a fitted effect of over 55% in size
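Human tau K18 P301L (15 uM unlabeled, 0.24 uM Alexa 594-labeled) in 100 mM sodium acetate pH 7 with 20 uM heparin, 6 hr at 37 C. ThT 30 uM added, 1 hr ambient; Alexa 594 FP and total fluorescence read at 555/632 nm.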
Sfp PPTase inh: qHTS Assay for Inhibitors of Bacillus subtilis Sfp phosphopantetheinyl transferase (PPTase); Potency, µM, for inactives: largest response in the series, negative = inhibition, actives largely listed as inhibitors; 310,000 compounds, 3.5% hits; Biochemical Sfp PPTase activity, qHTS; AID 1490, 2009;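 further: the enzyme is Sfp with the accession as filed and its product quenches rhodamine fluorescence; potency means the concentration at half of the fitted maximal effect; 0% = enzyme reaction without inhibitor and -100% = no enzyme wells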
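Step 1, compound plus 15 nM Sfp-PPTase, 15 min, room temperature. Step 2, add rhodamine-CoA (5 uM) and BHQ-2-YbbR (12.5 uM). Step 3, read 525/598 nm fluorescence at 0 and 30 min.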
Tau fibril ThT: qHTS for Inhibitors of Tau Fibril Formation, Thioflavin T Binding. recombinant tau K18 P301L (four-repeat tau fragment), heparin-induced fibrillization, ThT fluorescence. AID 1460, 2008. 270,000 compounds, 2.1% hits. Potency, µM (highest dose often 57.4 µM), inactives show top-dose activity, negative = inhibition, actives largely listed as inhibitors; further: potency means the concentration at half of the fitted maximal effect; nearly all actives have a fitted effect of over 55% in size
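Heparin-induced (20 uM) aggregation of recombinant human K18 P301L tau, 15 uM unlabeled with 0.24 uM labeled, pH 7 acetate buffer, 6 hr at 37 C with compound. Fibrils quantified by 30 uM ThT fluorescence after 1 hr ambient incubation.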
G9a inh: qHTS Assay for Inhibitors of Histone Lysine Methyltransferase G9a; Histone-lysine N-methyltransferase EHMT2 (Homo sapiens), Q96KQ7; G9a H3K9 monomethylation, AlphaScreen, 2 h; Potency, µM (top dose mostly 102 µM), inactives show top-dose activity, negative = inhibition, actives largely listed as inhibitors; 350,000 compounds, 8.8% hits; AID 504332, 2011; further: potency means the concentration at half of the fitted maximal effect; nearly all actives have a fitted effect of over 75% in size
Target sequence (Q96KQ7 913-1193 limits assumed): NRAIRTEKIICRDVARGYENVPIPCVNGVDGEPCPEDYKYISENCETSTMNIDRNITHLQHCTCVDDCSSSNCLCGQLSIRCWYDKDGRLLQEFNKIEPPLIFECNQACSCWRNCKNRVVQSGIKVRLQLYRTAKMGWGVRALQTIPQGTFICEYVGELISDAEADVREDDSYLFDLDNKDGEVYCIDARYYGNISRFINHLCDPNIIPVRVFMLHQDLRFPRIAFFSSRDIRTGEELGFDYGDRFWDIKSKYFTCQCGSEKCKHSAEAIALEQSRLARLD
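Using a bead-based AlphaScreen, monomethylated H3K9 product from 2 h room-temperature reactions (G9a 20 nM, peptide 500 nM, SAM 20 uM) was detected with 0.5 ug/mL rabbit anti-H3K9me1 antibody.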
Numbers without * were called inactive; ? = inconclusive; · = not tested or not shown; ! = a repeat was not active; [ ] = dose if it differs, or a comment. Shown are actives, neighbours in structure and some others; about 11% of the full set was active somewhere. Unless noted, the call rests on the fitted dose curve; in most records, active means well fitted curve in the direction sought with a large enough effect; inconclusive means small, poorly fitted or top-dose-only effect, or another doubt; inactive means no such curve, though single readings can be large; an effect the other way counts as inactive or inconclusive. Unless noted, on the % scale 0 is the no-effect control and ±100 the full control effect.

SMILES	FBPA coupling cs	Tau FP inhib	Tau fluor cs	Sfp PPTase inh	Tau fibril ThT	G9a inh
COc1cc(/C=C2/C(=O)ON=C2C)cc(Cl)c1O	-6	·	·	-11%	·	35µM*
C=CCn1c(-c2csc(-c3ccccc3)n2)n[nH]c1=S	-1	5%	-6%	-25%	?	1.8µM*
CCOc1ccccc1/C=N/Nc1nc(C)cc(=O)[nH]1	-5	·	·	-10%	·	-27%
CN(C)CCSc1nc(N)c2c3c(sc2n1)CN(C)CC3	2	?	-3%	12%	?	45µM*
CCc1nnc2n1N=C(c1ccc(Cl)cc1)CS2	-2	·	·	2%	·	-1%
CC1(OC(=O)C2CCCC2)C(=O)C=C2C=C(c3ccsc3)N(C(CO)CO)C=C2C1=O (stereo unspecified)	-31*!	-7%[11.6 µM]	-7%[11.6 µM]	-14%	?	7%[59 µM]
CCc1ccc(CC(=S)N2CCOCC2)cc1	0	-5%	-12%	8%	-4%	4%
CC1CN(Cc2ccc(C#N)cc2Cl)CC(C)O1 (stereo unspecified)	1	9%	-1%	12%	-7%	35µM*
CCOc1ccc2nc(NC(=O)c3ccc(OCC4CCCO4)cc3)sc2c1 (stereo unspecified)	0	-3%	-25%	?	-5%	45µM*
N#Cc1c(NC(=O)COC(=O)c2nccnc2N)sc2c1CCCC2	·	·	·	·	·	45µM*
Cc1ccc(C)c(NC(=S)NNC(=O)c2cc3c(s2)CCC(C)C3)c1 (stereo unspecified)	7	10%	-18%	29%	?	35µM*
CCc1ccc(NC(=O)CN(c2ccc(C)cc2)S(=O)(=O)c2c(C)nn(C)c2C)cc1	·	2%	-19%	·	-2%	22%[59 µM]
O=C(CCS(=O)(=O)c1ccccc1)NCCS(=O)(=O)c1ccccc1	-3	12%	9%	8%	2%	18%
Cc1ccc(/C=N/NC(=O)CSc2nnc(-c3ccccc3)n2-c2ccc(Cl)cc2)o1	8	1%	-5%	-28%	-8%	45µM*
COc1ccc(NC(=O)c2ccc(Cc3ccc(C)cc3)o2)cc1	-2	5%	2%	-4%	-2%	?
CCCC1CC(C)(C(=O)CSc2n[nH]c(-c3ccccc3)n2)OC1=O (stereo unspecified)	1	-14%	-15%	79µM*	-4%	32µM*
C=C1/C(=C\C=C2/CCC[C@]3(C)[C@@H]([C@H](C)/C=C/[C@@H](O)C4CC4)CC[C@@H]23)C[C@@H](O)C[C@@H]1O	·	·	·	-6%	·	-2%[12.7 µM]
COc1ccc(C(=O)/C=C(/C)N(C)C)cc1	-2	-6%	0%	14%	-13%	45µM*
COC(=O)c1ccc(CN2CCN(CC(C)C)C(CCO)C2)cc1 (stereo unspecified)	0	-7%	-18%	0%	-14%	·
COc1ccccc1C(=O)NC1CCN(C(=S)NCCc2ccccc2)CC1	-3	-1%	-5%	9%	-4%	-4%[0.501 µM]
C/C(=N/NC(=O)c1cc(O)c(O)c(O)c1)c1ccc([N+](=O)[O-])cc1	-10	3%	?	3.2µM*	3.5µM*	7.1µM*
O=C(Nc1ncc2c(n1)CC(c1ccco1)CC2=O)c1ccco1 (stereo unspecified)	-4	3%	-8%	32µM*	?	-16%[59 µM]
COc1cc(C(=O)NC(C)c2cc(C)ccc2C)ccc1OCC(=O)N1CCOCC1 (stereo unspecified)	·	·	·	·	·	-1%[12.7 µM]
COc1ccc(CNC(=O)COC(=O)C(CCSC)NC(=O)c2ccco2)cc1OC (stereo unspecified)	·	·	·	·	·	-10%[2.33 µM]
Cc1nn2c([nH]c(=O)c3ccccc32)c1C=O	-3	-2%	9%	-3%	9%	·
SMILES	FBPA coupling cs	Tau FP inhib	Tau fluor cs	Sfp PPTase inh	Tau fibril ThT	G9a inh
CCN1CCc2c(sc(N)c2C#N)C1	-18	-9%	-9%	-18%	?	7%[12.7 µM]
COc1ccccc1-c1ccc(/C=C2\C=CC(=O)O2)o1	3	1%	?	?	?	?
COc1cccc(C(=O)N2CCC(C(=O)Nc3cccc(Cl)c3)CC2)c1	·	-15%	-19%	·	-4%	5%[59 µM]
COc1ccc(Cl)cc1NC(=O)c1c(NCc2ccc(C)o2)sc2c1CCCCC2	·	-12%	-21%	·	?	?
CC1(C)Cc2nc3oc4c(=S)nc[nH]c4c3cc2CO1	-3	4%	4%	22µM*	-5%	45µM*
CCc1ccc(NC(=O)CSc2nccn2-c2ccc(F)cc2)cc1	·	-2%	-13%	·	1%	60%[59 µM]
Cc1ccc2sc(C)[n+](CCCS(=O)(=O)[O-])c2c1	4	-16%	?	2.8µM*	?	?
CCCCCn1c(=N)n(CC(O)COc2ccccc2OC)c2ccccc21 (stereo unspecified)	-7	-3%	-5%	25µM*!	3%	-50%
O=Cc1nc(-c2ccc(Cl)cc2)n2ccccc12	2	4%	-8%	7%	-8%	4%
CC(=O)N(Cc1ccc(F)cc1)C1=C(NCc2ccccc2)C(=O)c2ccccc2C1=O	-55*	-5%	?	-3%	28µM*	13µM*
Cc1oc(-c2ccc(Cl)cc2)nc1Cn1c(=O)cc(C)c2c(C)nn(-c3ccccc3)c21	·	-6%	7%	·	0%	-5%[59 µM]
S=c1[nH]c2ccc(Cl)cc2s1	10	-5%	-14%	-4%	?	1.1µM*
COc1cc(C)c(Cl)cc1S(=O)(=O)NCCc1c(C)[nH]c2ccccc12	·	8%	?	·	-8%	-30%[59 µM]
O=C(N/C=C/c1ccccc1)c1ccccc1	·	·	·	·	·	9%[2.33 µM]
CS(=O)(=O)N(CC(=O)NCc1ccccc1)Cc1ccc(Cl)cc1	0	3%	-5%	22%	-12%	13%
CC(=O)Nc1ccc(S(=O)(=O)NC2(C(F)(F)F)C(=O)Nc3c2c(=O)[nH]c(=O)n3-c2cccc(Cl)c2)cc1 (stereo unspecified)	·	-19%	-15%	·	-4%	-2%[59 µM]
NS(=O)(=O)c1ccc(Nc2ccc([N+](=O)[O-])c3nonc23)cc1	-33*	-11%	-22%	79µM*	16µM*	?
